Source: PubChem BioAssay (several laboratories)
Compounds with a hit are over-represented: about 5.4% of the library has one in this group of screens.
Mdm2-MdmX inh = disrupts the human Mdm2-MdmX interaction; O15151+Q00987; inhibition, % at 8 µM; 330,000 tested, 3% active; SaOS-2 split-luciferase Mdm2/MdmX complementation, luminescence;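 active means inhibition of at least 50% at 8 µM in the primary screen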
Target sequence (O15151 whole entry, looked up): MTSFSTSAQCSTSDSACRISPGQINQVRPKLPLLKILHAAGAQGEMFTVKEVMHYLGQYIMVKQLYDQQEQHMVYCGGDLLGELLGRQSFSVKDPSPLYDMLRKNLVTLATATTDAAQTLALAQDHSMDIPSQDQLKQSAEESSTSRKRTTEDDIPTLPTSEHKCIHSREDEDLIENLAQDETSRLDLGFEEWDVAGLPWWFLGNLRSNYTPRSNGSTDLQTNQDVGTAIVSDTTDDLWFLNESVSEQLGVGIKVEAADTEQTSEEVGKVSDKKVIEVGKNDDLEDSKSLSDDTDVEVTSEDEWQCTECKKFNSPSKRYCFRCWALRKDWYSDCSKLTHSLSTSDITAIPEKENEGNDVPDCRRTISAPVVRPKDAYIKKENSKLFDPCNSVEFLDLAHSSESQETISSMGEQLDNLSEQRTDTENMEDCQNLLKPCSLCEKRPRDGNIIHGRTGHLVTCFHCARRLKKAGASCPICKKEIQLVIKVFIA
Target sequence (Q00987 whole entry, looked up): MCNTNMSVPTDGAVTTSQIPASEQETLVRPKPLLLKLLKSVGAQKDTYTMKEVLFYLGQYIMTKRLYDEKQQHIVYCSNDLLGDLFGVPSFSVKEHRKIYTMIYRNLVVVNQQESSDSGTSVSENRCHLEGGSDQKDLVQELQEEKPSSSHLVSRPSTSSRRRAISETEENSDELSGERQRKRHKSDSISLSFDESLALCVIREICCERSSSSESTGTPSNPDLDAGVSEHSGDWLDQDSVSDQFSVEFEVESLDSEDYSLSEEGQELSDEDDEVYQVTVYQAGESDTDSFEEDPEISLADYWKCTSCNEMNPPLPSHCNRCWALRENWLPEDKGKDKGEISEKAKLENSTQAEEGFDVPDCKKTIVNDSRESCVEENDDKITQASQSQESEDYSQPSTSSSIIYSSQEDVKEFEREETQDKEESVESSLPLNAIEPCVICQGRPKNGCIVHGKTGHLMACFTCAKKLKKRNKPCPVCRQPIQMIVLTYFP
Calb FLC = C. albicans growth modulation with fluconazole. C. albicans CaCi-2 (fluconazole-resistant clinical isolate) + fluconazole, Alamar Blue growth, 48 h. growth inhibition, % (test concentration not listed). 300,000 tested, 0.57% active. AID 1979;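 active means growth inhibition above about 58% in most replicates, limit read from the data, passing the limit was not always enough; inconclusive means exactly half the replicates above a set limit; inactive means most replicates below a set limit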;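 further: all wells also contain fluconazole at 8 µg/ml as a sub-toxic cotreatment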
Beta cell apopt = blocks beta cell apoptosis; protection from apoptosis, % (concentration not given with the values); 300,000 tested, 0.8% active; AID 435005; INS-1E cytokine-induced death, ATP luminescence, 48 h; percent of positive-control rescue, neutral wells zero;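 active means Every replicate reaches about 75%, or at least half do and their mean reaches it too, limit read from the data; inconclusive means At least half of replicates reach the limit but their mean does not; inactive means Under half of replicates reach the limit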;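 further: higher means more ATP so stronger rescue from cytokine killing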
MPTP block = permeability transition pore inhibition | inhibition, % at 10 µM | isolated mouse mitochondria, Ca2+ swelling absorbance, 30 min | 360,000 tested, 1.4% active;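 active means inhibition of 50% or more, scaled per plate between neutral and stimulator controls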
SKKanGAS inh = blocks kanamycin growth of S. pyogenes SKKanGAS strain | inhibition, % at 7.5 µM | 300,000 tested, 1.3% active | BacTiter-Glo, 6 h;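 active means mean replicate score, as percent of positive control median, at least 50; inconclusive means mean below 50 but one replicate at or above 50; inactive means mean and every replicate below 50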;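 further: strain carries kanamycin resistance gene driven by streptokinase promoter and grows in 40 µg/ml kanamycin; loss of luminescence reflects streptokinase promoter inhibition or plain growth inhibition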
CSC inhib = cancer stem cell inhibition; cancer stem cell-like cells viability, luminescence; inhibition, % at 7.5 µM; 300,000 tested, 1.1% active; in the data active means inhibition above about 75%; inconclusive means no clear call, values can overlap the other calls; tested in HMLE shEcad cells
Each line names hits and unclear results; the compound was inactive in the other large screens.

COc1ccc(C2=CSC3=NCCN23)cc1[N+](=O)[O-]	none
COC(=O)c1ccc(/C=C2\CCn3c2nc2cc(C(=O)O)ccc2c3=O)cc1	none
O=C(CC(=O)c1ccccc1)Nc1cccc([N+](=O)[O-])c1	none (no result: Mdm2-MdmX inh, Calb FLC, Beta cell apopt, SKKanGAS inh, CSC inhib)
CC(C)(C)c1ccc(C(=O)NCCC(=O)NC2=NCCS2)cc1	none (no result: Calb FLC, SKKanGAS inh, CSC inhib)
Fc1ccccc1NC(=S)NCCc1ccc(Cl)cc1	none (no result: SKKanGAS inh)
Cc1ccc(C(=O)Nc2nc(-c3ccccc3)c(-c3ccccc3)o2)cc1	SKKanGAS inh 113 (no result: CSC inhib)
CNC(=O)c1c(NC(=O)c2ccc(S(=O)(=O)N(C)c3ccccc3)cc2)sc2c1CCN(C(C)C)C2	none (no result: MPTP block)
OCCN(CCO)c1ccc(C(c2ccc(Cl)cc2)c2ccc(N(CCO)CCO)cc2Cl)c(Cl)c1	SKKanGAS inh 93
COc1cccc(-c2nn(-c3ccccc3)cc2C(=O)Nc2nccs2)c1	SKKanGAS inh 62
CC(NC(=O)C(=O)N/N=C/c1ccccc1)c1ccccc1 (configuration not stated)	none
O=c1[nH]c(NNC(=S)NC2CCCCC2)nc2c1C1(CCCC1)Cc1ccccc1-2	SKKanGAS inh 74, CSC inhib inconclusive
CC(C)NC(=O)COC(=O)c1cccc(NS(=O)(=O)/C=C/c2ccccc2)c1	Calb FLC 103
Cc1ccc(-c2nc3ncccc3o2)cc1NC(=O)CC(C)C	none
O=C(/C=C/c1ccc(F)cc1)c1ccccc1Br	CSC inhib 108
O=C(NNC(=S)NC(=O)c1ccccc1)c1ccc([N+](=O)[O-])cc1	Calb FLC 84, SKKanGAS inh 67
O=C(O)c1ccc(NC(=O)c2cn(-c3ccccc3)nc2-c2cccc(Cl)c2)cc1	none
CN1CCN(C(c2ccccn2)c2cc(Cl)c3cccnc3c2O)CC1 (configuration not stated)	Calb FLC 101
CN1CCN(c2ccccc2NC(=O)c2cccc(OCc3ccccc3)c2)CC1	none (no result: Beta cell apopt)
CCc1cc[n+](C2=C([O-])c3ccccc3C(=O)/C2=N\S(=O)(=O)c2cccs2)cc1	Beta cell apopt 106, SKKanGAS inh 89
O=[N+]([O-])c1ccc(/C=N/n2c(CO)nc3ccccc32)s1	Beta cell apopt 81
N#CN=CN1CC=C(c2ccc(Cl)cc2)CC1	none (no result: Mdm2-MdmX inh, Calb FLC, Beta cell apopt, SKKanGAS inh, CSC inhib)
CC1(C(=O)Nc2ccc3c(c2)OCO3)CCN1C(=O)C1(c2ccc(Cl)cc2)CC1 (configuration not stated)	none (no result: Mdm2-MdmX inh, Calb FLC, Beta cell apopt, SKKanGAS inh, CSC inhib)
O=C(c1nc[nH]c1C(=O)N1CCc2ccccc2C1)N1CCc2ccccc2C1	none (no result: Calb FLC, SKKanGAS inh)
Cc1ccc2c(c1)C(=O)CC(c1ccc3c(c1)OCCO3)O2 (configuration not stated)	none
O=C(NC(=S)N1CCN(c2ccc(Cl)cc2[N+](=O)[O-])CC1)c1cccs1	SKKanGAS inh 71.5 (no result: Mdm2-MdmX inh)
O=c1[nH]c(NNC(=S)NCc2ccccc2)nc2c1C1(CCCCC1)Cc1ccccc1-2	Calb FLC inconclusive, SKKanGAS inh 101, CSC inhib 106
O=C(CC1CC1)Nc1ccc2c(c1)[C@@H]1C[C@H](CC(=O)NC3CCCC3)O[C@@H](CO)[C@@H]1O2	none (no result: Mdm2-MdmX inh, Calb FLC, Beta cell apopt, SKKanGAS inh, CSC inhib)
O=C(N/N=C/c1ccc(-c2ccc(Cl)c(C(=O)O)c2)o1)c1cc2c(ccc3ccccc32)o1	SKKanGAS inh 61.2
COc1cccc(N2CCN(C(=O)c3cn(Cc4ccccc4)nc3-c3cccnc3)CC2)c1	none (no result: Calb FLC, SKKanGAS inh)
CCN(CC)c1ccc(N=C2C(=O)Nc3ccccc32)cc1	Beta cell apopt 87
CN(C)CCOC(=O)CCCCCCCCC(=O)OCCN(C)C	none
COc1ccc(C2=CN(Cc3ccccc3)C(c3ccccc3)CC2=O)cc1 (configuration not stated)	none (no result: Calb FLC, SKKanGAS inh, CSC inhib)
Nc1ccc(-c2cnc(-c3ccc(N)cc3)nc2)cc1	none
Cc1oc(-c2ccc(Cl)cc2)nc1CS(=O)CC(=O)NCCCN1CCCC(C)C1 (configuration not stated)	none
O=C(Nc1ccc(OCc2ccccc2Cl)cc1)c1cccnc1	Calb FLC 114
CC1=NN(c2ccccc2)C(=O)/C1=C\C=C1\N(C)c2ccccc2C1(C)C	CSC inhib 79
CC(=O)NNC(=S)NC(=O)C(c1ccccc1)c1ccccc1	Calb FLC 99, SKKanGAS inh 61
CCCCc1ccc(N=N/C(C(=O)Nc2ccc(NC(C)=O)cc2OC)=C(/C)O)cc1	CSC inhib 80
COc1cc2c3nnc(-c4ccccc4)c-3cn(Cc3ccc(F)cc3)c2cc1OC	none
Cc1ccc(C(=O)N/N=C\c2ccc(-c3ccc(Cl)c(Cl)c3)o2)cn1	CSC inhib 75.9
COc1cc(/C=C/C(=O)OCC(=O)c2c(N)n(C)c(=O)n(C)c2=O)ccc1OCC#N	SKKanGAS inh 56
O=C1NC2(CCC3(CC2)OCCO3)NN1c1ccc(Cl)cc1	Calb FLC 106
O=C(O)c1cn(C2CC2)c2cc(N3CCN(S(=O)(=O)c4ccc5c(c4)OCCO5)CC3)c(F)cc2c1=O	SKKanGAS inh 121.1
CCN1CCN(C(=O)c2ccc(CS(=O)(=O)Cc3ccccc3F)o2)CC1	none
CCCSc1cc(N)cc([N+](=O)[O-])c1	Calb FLC 97 (no result: CSC inhib)
C[C@@H]1[C@H]2CCCC[C@H]2CN(C(=O)OC(C)(C)C)[C@@H]1CC(=O)c1ccccc1	none (no result: Calb FLC, Beta cell apopt, SKKanGAS inh, CSC inhib)
Cc1ccc2c(c1C)C(=O)C(=O)N2	none (no result: Mdm2-MdmX inh, Calb FLC, Beta cell apopt, SKKanGAS inh, CSC inhib)
CCc1cccc2c(C(=O)COC(=O)c3ccc([N+](=O)[O-])s3)c[nH]c12	SKKanGAS inh 100.0
CCn1c(C)cc(C(=O)CSc2nnnn2C2CCCC2)c1C	none (no result: Calb FLC, SKKanGAS inh)
O=C(OCC(=O)N1CCN(C(=O)c2ccco2)CC1)c1cc(-c2cccc(Br)c2)nc2ccccc12	SKKanGAS inh 53
CCCc1nc(SC)[nH]c(=O)c1C	none
Cc1ccc(C(C[N+](=O)[O-])n2nc(C)cc2C)cc1 (configuration not stated)	CSC inhib 101
C/C=C(\NC(C)=O)c1ccccc1	none (no result: Calb FLC, SKKanGAS inh)
COc1ccccc1N1CC(C(=O)Nc2ccc(S(=O)(=O)N3CCCC3)cc2)CC1=O (configuration not stated)	none (no result: Calb FLC, SKKanGAS inh)
Cc1cccc(NC(=O)c2ccc([N+](=O)[O-])s2)c1C	Beta cell apopt 105
O=[N+]([O-])c1ccc(O)c(/C=N/Nc2ccc(Cl)nn2)c1	Calb FLC 117, Beta cell apopt 110, SKKanGAS inh 102, CSC inhib 107
Cc1ccc(C(=O)NN2C(=O)CSC2=S)cc1	none
COCCn1c(=O)[nH]c(=O)c2cc(C(=O)c3cc(Cl)ccc3O)cnc21	Calb FLC 89
O=c1cc(CN2CCN(c3ccccc3F)CC2)c2ccccc2o1	none (no result: Mdm2-MdmX inh, Calb FLC, Beta cell apopt, SKKanGAS inh, CSC inhib)
O=C(NCc1ccc(F)cc1)C(c1ccccc1)N(CC1CCCO1)C(=O)Cn1nnc2ccccc21 (configuration not stated)	Calb FLC 92 (no result: CSC inhib)
CNc1oc(-c2ccc(Cl)cc2)nc1P(=O)(c1ccccc1)c1ccccc1	CSC inhib 120
COc1cccc(CN2CCC(Oc3ccc(C(=O)NCc4ccccn4)cc3)CC2)c1	none
COc1cc(Cl)cc(/C=C/c2ccc3cccc(O)c3n2)c1OC	SKKanGAS inh 87
